Compounds with a hit are over-represented: about 12% of the library has one in this group of screens.
L3MBTL1 block = L3MBTL1 (human) inhibition; Q9Y468; AlphaScreen L3MBTL1–H3K9me1 peptide binding; Potency, µM (doses to about 57.1 µM), for inactives: at the top dose activity, negative = inhibition, hits mostly inhibitors; 0.66% of 230,000 active; AID 485360; note: potency is the fitted concentration of half-maximal effect; % is set by controls: 0 for no effect and ±100 for the full control effect; nearly all actives have a fitted effect of over 60% in size
Target sequence (Q9Y468 whole entry, looked up): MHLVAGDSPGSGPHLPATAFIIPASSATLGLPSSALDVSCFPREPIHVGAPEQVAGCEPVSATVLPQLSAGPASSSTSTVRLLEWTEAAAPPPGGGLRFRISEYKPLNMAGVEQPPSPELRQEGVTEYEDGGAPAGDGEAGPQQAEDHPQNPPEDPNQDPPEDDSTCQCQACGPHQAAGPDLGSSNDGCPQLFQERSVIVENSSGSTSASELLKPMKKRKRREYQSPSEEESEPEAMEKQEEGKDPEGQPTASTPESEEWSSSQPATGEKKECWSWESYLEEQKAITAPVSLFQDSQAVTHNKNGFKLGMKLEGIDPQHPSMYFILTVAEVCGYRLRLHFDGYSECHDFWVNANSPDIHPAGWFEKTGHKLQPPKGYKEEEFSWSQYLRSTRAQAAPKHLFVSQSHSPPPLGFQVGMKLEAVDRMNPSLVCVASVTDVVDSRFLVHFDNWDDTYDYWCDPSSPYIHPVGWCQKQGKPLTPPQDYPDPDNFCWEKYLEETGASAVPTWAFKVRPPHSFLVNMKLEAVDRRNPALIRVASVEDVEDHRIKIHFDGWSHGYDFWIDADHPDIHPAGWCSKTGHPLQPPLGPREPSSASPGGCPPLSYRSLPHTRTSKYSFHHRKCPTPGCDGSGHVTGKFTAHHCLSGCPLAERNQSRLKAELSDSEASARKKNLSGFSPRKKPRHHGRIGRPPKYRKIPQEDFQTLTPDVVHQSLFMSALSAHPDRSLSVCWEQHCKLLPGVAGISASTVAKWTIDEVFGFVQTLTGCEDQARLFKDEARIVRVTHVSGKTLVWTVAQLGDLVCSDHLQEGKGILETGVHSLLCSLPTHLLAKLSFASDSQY
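First, the protein-peptide complex forms for 30 min at room temperature (L3MBTL1 50 nM, biotinylated H3K9me1 peptide 75 nM). Next, compounds are pin-transferred and incubated 30 min. Finally, AlphaScreen beads are added and read after 30 min.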
JMJD2A Tudor inh = blocks the human JMJD2A Tudor domain; O75164; AlphaScreen JMJD2A-Tudor / H3K4me3 peptide binding; Potency, µM (top dose mostly 114 µM), without a hit: top-dose activity change, negative = inhibition, actives largely listed as inhibitors; 4.4% of 390,000 active; AID 504339; note: potency is the fitted concentration of half-maximal effect; % is set by controls: 0 for no effect and ±100 for the full control effect; nearly all actives have a fitted effect of over 50% in size
BAZ2B inh = BAZ2B (human) inhibition | Q9UIF8 | AlphaScreen BAZ2B-H3K14Ac peptide displacement | Potency, µM (highest dose often 114 µM), for the others: at the highest dose activity change, negative = inhibition, actives largely listed as inhibitors | 4.4% of 360,000 active | AID 504333; note: potency is the fitted concentration of half-maximal effect; % is set by controls: 0 for no effect and ±100 for the full control effect; nearly all actives have a fitted effect of over 60% in size
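BAZ2B 50 nM plus b-H3(5-23)K14Ac 50 nM, PBS pH 7.4/0.01% Tween-20, 30 min RT; compound added (max 110 uM), 30 min RT; streptavidin donor/Ni-chelate acceptor beads 10 ug/mL final, 20 min dark; AlphaScreen read.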
HP1b binding inh = inhibitors of HP1-beta chromodomain binding to methylated histone tails | P83916 | AlphaScreen HP1-beta / biotin-H3K9me3 peptide binding | Potency, µM (top dose mostly 114 µM), for inactives: at the highest dose activity change, negative = inhibition, hits mostly inhibitors | 0.56% of 390,000 active; note: potency is the fitted concentration of half-maximal effect; nearly all actives have a fitted effect of over 70% in size
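AlphaScreen: HP1-beta (50 nM) preformed 30 min with biotin-H3(1-18)K9me3 peptide (50 nM) in PBS pH 7.4, 0.01% Tween-20. Compound added for 30 min at RT, then streptavidin donor/nickel chelate acceptor beads (10 ug/mL) for 30 min.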
Sfp inh = inhibitors of Bacillus subtilis Sfp phosphopantetheinyl transferase | Q9F4F7 | Biochemical Sfp PPTase activity, qHTS | Potency, µM, inactives show largest response in the series, negative = inhibition, usual class: inhibitors | 3.5% of 310,000 active | AID 1490;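 note: the enzyme is Sfp with the accession as filed and its product quenches rhodamine fluorescence; potency is the fitted concentration of half-maximal effect; 0% = enzyme reaction without inhibitor and -100% = no enzyme wells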
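Compounds were incubated with enzyme (final 15 nM) for 15 min at room temperature before substrate addition started the reaction. Fluorescence at 525 nm excitation, 598 nm emission was recorded immediately and after 30 minutes.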
G9a block = blocks human histone lysine methyltransferase G9a; Q96KQ7; G9a H3K9 monomethylation, AlphaScreen, 2 h; Potency, µM (highest dose often 102 µM), inactives show top-dose activity, negative = inhibition, usual class: inhibitors; 8.8% of 350,000 active; note: potency is the fitted concentration of half-maximal effect; % is set by controls: 0 for no effect and ±100 for the full control effect; nearly all actives have a fitted effect of over 75% in size
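Signal arises when biotinylated H3K9 peptide, once monomethylated, bridges streptavidin donor and antibody-captured acceptor beads. Enzyme at 20 nM was preincubated 15 min with test compounds; peptide 500 nM and SAM 20 uM then reacted for 2 h.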
12-hLO 8HQ R1 = confirmation of human 12-lipoxygenase inhibitors, 8HQ series round 1 | AID 2163 | 60% of 35 active | Potency, µM, most hits filed as inhibitors | shares compounds with BAZ2B inh | purified 12-hLO, cuvette UV 234 nm product formation;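 active = compounds that slowed 12-hLO product formation enough to yield a measured IC50 potency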
JMJD2E inh-1 = inhibitors of human JMJD2E demethylase, 8HQ series round 1; shares compounds with BAZ2B inh; JMJD2E demethylase, FDH-coupled NADH fluorescence; Potency, µM (top dose mostly 57 µM), inactives show at the highest dose activity, negative = inhibition, actives largely listed as inhibitors; 89% of 130 active
JMJD2E inh-2 = confirmation of inhibitors of human JMJD2E demethylase; shares compounds with JMJD2A Tudor inh; Recombinant JMJD2E, FDH-coupled NADH fluorescence (FDH is formaldehyde dehydrogenase); Potency, µM (highest dose often 56.8 µM), without a hit: at the top dose activity change, negative = inhibition, most hits filed as inhibitors; 93% of 140 active; AID 2677
FDH inh = blocks Pseudomonas putida formaldehyde dehydrogenase, flagging JMJD2E artifacts. FDH enzyme assay, NADH fluorescence kinetic. 10% of 140 active. shares compounds with JMJD2A Tudor inh. Potency, µM (highest dose often 56.7 µM), inactives show top-dose activity, negative = inhibition, hits mostly inhibitors
JMJD2E MS inh = inhibitors of human JMJD2E demethylase | shares compounds with JMJD2A Tudor inh | AID 2688 | Potency, µM, usual class: inhibitors | recombinant JMJD2E demethylation, MALDI-TOF-MS | 90% of 45 active;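 active = compounds whose IC50 for blocking JMJD2E demethylation is below 100 µM; inconclusive = dose dependent effect but IC50 above 100 µM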
* = called active by the depositor; ? = inconclusive; / = not tested or not shown; [ ] = remark or other dose. Unless noted, calls come from the whole dose curve; as a rule, active = well fitted curve in the direction sought with a large enough effect; inconclusive = small, poorly fitted or top-dose-only effect, or another doubt; inactive = no such curve, though single readings can be large; an effect the other way counts as inactive or inconclusive.

SMILES	L3MBTL1 block	JMJD2A Tudor inh	BAZ2B inh	HP1b binding inh	Sfp inh	G9a block	JMJD2E inh-1	JMJD2E inh-2	FDH inh	others
CN(C)C(=O)CCc1nc2sc3c(c2c(=O)[nH]1)CCCC3	/	-4.2%	4.8%	27.3%	13.5%	-7.4%[59 µM]	/	/	/
Cc1cccc(N2CCN(CCCNC(=O)c3ccc(NC(=O)C4=CSCCO4)cc3)CC2C)c1 (stereo not drawn)	/	?	?	-6.8%[57 µM]	15.2%	/	/	/	/
CCC(=O)NC(c1cccs1)c1cc([N+](=O)[O-])c2cccnc2c1O (stereo not drawn)	10µM*	79.4µM*	7.94µM*	-8.2%	7.08µM*	?	14.1µM*	14.1µM*	-18.2%	12-hLO 8HQ R1=0.8µM*
COC(=O)c1ccc(OC(C)=O)c2ncccc12	/	/	/	/	/	/	12.9µM*	14.5µM*	-18.2%
COc1ccc(-n2nc3c(N4CCC(C(=O)NCc5cccc(C)c5)CC4)nnc(C)c3c2C)cc1	/	-7.8%	0.4%	31.2%	-19.0%	/	/	/	/
COc1ccccc1N1C(=O)c2cccnc2C1=O	-4.7%	-2.4%	?	49.7%	16.5%	3.1%	/	/	/
Oc1ccc(Oc2ccccc2F)c2cccnc12	/	50.1µM*	/	/	/	/	8.91µM*	12.9µM*	-9.1%	JMJD2E MS inh=16.8*
FC(F)(F)c1cnc(-c2cnc(-c3ccncc3)nc2)c(Cl)c1	13.9%	-13.7%	3.8%	29.6%	-3.4%	-6.0%	/	/	/
OC[C@@H](O)[C@@H](O)CCc1ccccc1	/	/	/	/	19.1%	/	/	/	/
Oc1ccc(COc2ccccc2Cl)c2cccnc12	/	79.4µM*	/	/	/	/	12.6µM*	12.6µM*	-27.3%
CCC(=O)NC(c1ccc(C)s1)c1cc(Cl)c2cccnc2c1O (stereo not drawn)	/	-22.6%	/	/	/	/	-6.0%	10.2µM*	-9.1%	12-hLO 8HQ R1=3.5µM*
CCC(=O)NC(c1ccco1)c1cc(Cl)c2cccnc2c1O (stereo not drawn)	-27.9%	?	44.7µM*	1.8%	10.5%	16.5%	6.31µM*	6.31µM*	-27.3%	12-hLO 8HQ R1=1µM*
Oc1cc(Nc2ccccc2)cc2cccnc12	-9.7%	?	?	16.9%	/	19.2%[12.7 µM]	?	?	-18.2%
O=C(O)c1ccnc2c(O)cccc12	12.6µM*	/	1.78µM*	/	/	43.4%[12.7 µM]	1.45µM*	1.45µM*	/	JMJD2E MS inh=8.19*
O=S(=O)(NCc1ccccc1F)c1ccc(O)c2ncccc12	/	/	/	/	/	/	22.9µM*	18.2µM*	-36.4%
O=C(Nc1ccccc1F)c1ccc(O)c2ncccc12	28.2µM*	/	20µM*	/	/	2.3%[12.7 µM]	28.9µM*	35.5µM*	/	JMJD2E MS inh=40.7*
O=C(/C=C/c1ccc(Br)cc1)NCCCn1ccnc1	-3.7%	-19.4%	-6.8%	10.6%	4.5%	/	/	/	/
CCC(=O)NC(c1ccc(F)cc1)c1cc(Cl)c2cccnc2c1O (stereo not drawn)	/	-12.3%	/	/	/	/	15.8µM*	15.8µM*	-18.2%
COc1cccc([C@@H]2Oc3ccc(Br)cc3C[C@H]2OC(=O)NS(=O)(=O)c2ccc(F)cc2)c1	/	/	/	/	6.3%	/	/	/	/
Oc1cccc2cc(-c3ccccc3)cnc12	/	/	/	/	/	/	16.2µM*	16.2µM*	0.0%
CC12CCC(=O)N1C(C(=O)Nc1ccc(SC(F)F)cc1)CS2 (stereo not drawn)	4.6%	-3.6%	-4.8%	23.3%	/	8.7%[59 µM]	/	/	/
Oc1cccc2cc(Nc3ccccc3)cnc12	/	/	/	/	/	/	10.2µM*	10.2µM*	-18.2%
NC(=O)c1ccc(O)c2ncccc12	/	12.6µM*	/	/	/	/	4.57µM*	4.57µM*	-9.1%	JMJD2E MS inh=89.6*
Cc1cnc(C(=O)O)cn1	/	/	/	/	-29.8%	?	/	/	/
O=C1c2cccc3cccc(c23)C(=O)N1CCCn1ccnc1	/	-27.2%	/	28.3%	/	/	/	/	/
SMILES	L3MBTL1 block	JMJD2A Tudor inh	BAZ2B inh	HP1b binding inh	Sfp inh	G9a block	JMJD2E inh-1	JMJD2E inh-2	FDH inh	others
Oc1cccc2cc(N3CCCC3)cnc12	/	/	/	/	/	/	18.2µM*	18.2µM*	-9.1%
CCOC(=O)CC(C(=O)OCC)C1CCCCC1=O (stereo not drawn)	/	/	/	/	22.9%	/	/	/	/
Oc1cc(NCCN2CCOCC2)cc2cccnc12	?	22.4µM*	2.82µM*	22.5%	/	?	?	18.2µM*	-27.3%	JMJD2E MS inh=25.6*
C#CCN(C(=O)c1cc(COc2cccc(C(F)(F)F)c2)on1)C1CCCCC1	/	33.1%	0.9%	98.7%	12.8%	73.5%	/	/	/
COc1ccc(N2CCN(CC(=O)Nc3ccc(C)cc3)CC2)cc1	-2.3%	-25.8%	?	-3.9%	-6.2%	/	/	/	/
Cc1cc(C)cc(NS(=O)(=O)c2cc(C(=O)NCc3ccccn3)ccc2Cl)c1	-2.3%	-10.6%	-29.8%	26.8%	3.9%	45.3%[59 µM]	/	/	/
